{
  "source": "the supplement of paper PMC6124720",
  "note": "Where a name gives a salt, the structure may show the parent alone. A number with no mark means an inactive call.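 Also: biolog Phenotype Microarray plates PM21–25, OD595 followed daily over 11 days, growth curves converted to index, mean of two independent experiments.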",
  "data": [
    {"tested_on": "Pseudogymnoascus destructans 20631-21", "assay": "growth activity index (DuctApe, 0 = no growth, 9 = maximal growth) (index 0-9); higher = more fungal growth (less inhibition), active = 0 or less; extreme values may be limits of the assay", "details": "concentration level (1-4, increasing; Biolog proprietary): 3; temperature: 13 °C; YPD", "values": [
      {"smiles": "C[C@H]1c2cccc(O)c2C(=O)C2=C(O)[C@]3(O)C(=O)C(C(N)=O)=C(O)[C@@H](N(C)C)[C@@H]3[C@@H](O)[C@@H]21", "note": "[Doxycycline] (Biolog plate: PM23)", "growth activity index": 5.33},
      {"smiles": "CO/N=C(\\C(=O)N[C@@H]1C(=O)N2C(C(=O)O)=C(CSc3nc(=O)c(O)nn3C)CS[C@H]12)c1csc(N)n1", "note": "[Ceftriaxone] (Biolog plate: PM22)", "growth activity index": "0 (active)"},
      {"smiles": "On1ccccc1=S", "note": "[1-Hydroxypyridine-2-thione (pyrithione)] (Biolog plate: PM21)", "growth activity index": 4.25},
      {"smiles": "NCCSCC(N)C(=O)O", "note": "(stereo not given) [Thialysine] (Biolog plate: PM24)", "growth activity index": 4.67},
      {"smiles": "C=C(CC[C@]12O[C@H](C(=O)O)[C@@](O)(C(=O)O)[C@](C(=O)O)(O1)[C@H](OC(=O)/C=C/[C@@H](C)C[C@@H](C)CC)[C@H]2O)[C@@H](OC(C)=O)[C@H](C)Cc1ccccc1", "note": "[Zaragozic acid A] (Biolog plate: PM24)", "growth activity index": 0.667},
      {"smiles": "NCC(=O)NO", "note": "[Glycine hydroxamate] (Biolog plate: PM22)", "growth activity index": 2},
      {"smiles": "N=C(N)N", "note": "[Guanidine hydrochloride] (Biolog plate: PM21)", "growth activity index": 0.5},
      {"smiles": "O=S(=O)([O-])[O-].[Cu+2]", "note": "[Copper (II) sulfate] (Biolog plate: PM21)", "growth activity index": 6},
      {"smiles": "[Cl-].[Cl-].[Zn+2]", "note": "[Zinc chloride] (Biolog plate: PM21)", "growth activity index": 7},
      {"smiles": "[I-].[K+]", "note": "[Potassium iodide] (Biolog plate: PM22)", "growth activity index": "0 (active)"},
      {"smiles": "Cc1cc(N)c2ccccc2[n+]1CCCCCCCCCC[n+]1c(C)cc(N)c2ccccc21", "note": "[Dequalinium chloride] (Biolog plate: PM23)", "growth activity index": 2},
      {"smiles": "N=C(N)c1ccccc1", "note": "[Benzamidine] (Biolog plate: PM22)", "growth activity index": "0 (active)"},
      {"smiles": "O=NO", "note": "[Sodium Nitrite] (Biolog plate: PM23)", "growth activity index": 1},
      {"smiles": "NC[C@@H]1O[C@H](O[C@H]2[C@@H](O)[C@H](O[C@@H]3[C@@H](O)[C@H](N)C[C@H](N)[C@H]3O[C@H]3O[C@H](CN)[C@@H](O)[C@H](O)[C@H]3N)O[C@@H]2CO)[C@H](N)[C@@H](O)[C@@H]1O", "note": "[Neomycin] (Biolog plate: PM21)", "growth activity index": 2.5},
      {"smiles": "O=C(O)CCC(=O)O", "note": "[Succinic acid] (Biolog plate: PM25)", "growth activity index": 3.67},
      {"smiles": "NC(N)=NCCC[C@H](N)C(=O)NO", "note": "[L-Arginine hydroxamate] (Biolog plate: PM22)", "growth activity index": 3.33},
      {"smiles": "O=C(O)CN(CCOCCOCCN(CC(=O)O)CC(=O)O)CC(=O)O", "note": "(Biolog plate: PM24)", "growth activity index": 4},
      {"smiles": "NC[C@H]1O[C@H](O[C@H]2[C@H](O)[C@@H](O[C@H]3O[C@H](CO)[C@@H](O)[C@H](N)[C@H]3O)[C@H](N)C[C@@H]2N)[C@H](O)[C@@H](O)[C@@H]1O", "note": "[Kanamycin] (Biolog plate: PM25)", "growth activity index": 5},
      {"smiles": "[Cl][Pd][Cl]", "note": "[Palladium(II) Chloride] (Biolog plate: PM25)", "growth activity index": 4.67},
      {"smiles": "CSc1ccc2c(c1)N(CCC1CCCCN1C)c1ccccc1S2", "note": "(stereo not given) [Thioridazine] (Biolog plate: PM24)", "growth activity index": "0 (active)"},
      {"smiles": "C[C@@H]1[C@H](O)[C@@H](C)/C=C/C=C/C=C/C=C/C=C/C=C/C=C/[C@H](O[C@@H]2O[C@H](C)[C@@H](O)[C@H](N)[C@@H]2O)C[C@@H]2O[C@](O)(C[C@@H](O)C[C@@H](O)[C@H](O)CC[C@@H](O)C[C@@H](O)CC(=O)O[C@H]1C)C[C@H](O)[C@H]2C(=O)O", "note": "[Amphotericin B] (Biolog plate: PM24)", "growth activity index": "0 (active)"},
      {"smiles": "NC(N)=S", "note": "[Thiourea] (Biolog plate: PM21)", "growth activity index": "0 (active)"},
      {"smiles": "[Cl][Co][Cl]", "note": "[Cobalt (II) chloride] (Biolog plate: PM23)", "growth activity index": 4.33},
      {"smiles": "c1ccc(-c2nn(-c3ccccc3)[n+](-c3cccc4ccccc34)n2)cc1", "note": "[Tetrazolium violet] (Biolog plate: PM25)", "growth activity index": "0 (active)"},
      {"smiles": "O=c1cn[nH]c(=O)[nH]1", "note": "[6-Azauracil] (Biolog plate: PM24)", "growth activity index": 4.67},
      {"smiles": "Nc1[nH]c(=O)ncc1F", "note": "[5-Fluorocytosine] (Biolog plate: PM25)", "growth activity index": 4.33},
      {"smiles": "c1ccc(-c2ccccn2)nc1", "note": "[2,2`-Dipyridyl] (Biolog plate: PM21)", "growth activity index": 5.25},
      {"smiles": "[Cl][Mn][Cl]", "note": "[Manganese chloride] (Biolog plate: PM21)", "growth activity index": 4.5},
      {"smiles": "OB(O)O", "note": "[Boric acid] (Biolog plate: PM22)", "growth activity index": "0 (active)"},
      {"smiles": "CN(C)[C@@H]1C(O)=C(C(N)=O)C(=O)[C@@]2(O)C(O)=C3C(=O)c4c(O)ccc(Cl)c4[C@@](C)(O)[C@H]3C[C@@H]12", "note": "[Chlortetracycline] (Biolog plate: PM24)", "growth activity index": 6},
      {"smiles": "N[C@H](CO)C(=O)O", "note": "[D-Serine] (Biolog plate: PM22)", "growth activity index": 4},
      {"smiles": "CC(C)Cc1ccc(C(C)C(=O)O)cc1", "note": "(stereo not given) [Ibuprofen] (Biolog plate: PM25)", "growth activity index": 4},
      {"smiles": "NO", "note": "[Hydroxylamine] (Biolog plate: PM23)", "growth activity index": 2.67},
      {"smiles": "O=P(O)(O)OP(=O)(O)O", "note": "[Sodium pyrophosphate] (Biolog plate: PM24)", "growth activity index": 4.67},
      {"smiles": "CCCCCCCCCCCC[N+](C)(C)C", "note": "[Dodecyltrimethyl ammonium bromide] (Biolog plate: PM21)", "growth activity index": "0 (active)"},
      {"smiles": "[Na+].[O]=[V](=[O])[O-]", "note": "[Sodium metavanadate] (Biolog plate: PM22)", "growth activity index": 5},
      {"smiles": "[Cl-].[Li+]", "note": "[Lithium chloride] (Biolog plate: PM22)", "growth activity index": "0 (active)"},
      {"smiles": "O=C(O)/C=C/c1ccccc1", "note": "[Cinnamic acid] (Biolog plate: PM25)", "growth activity index": 5},
      {"smiles": "O=C([O-])c1ccccc1O.[Na+]", "note": "[Sodium Salicylate] (Biolog plate: PM25)", "growth activity index": 4},
      {"smiles": "[Cl][Cu][Cl]", "note": "[Cupric chloride] (Biolog plate: PM23)", "growth activity index": 6}
    ]}
  ]
}
